An excerpt weighted towards active compounds, which were near 3.4% of everything screened.
GalR3 antag: human GalR3 antagonism; 0.44% of 360,000 active; inhibition, % at 3 µM; O60755; AID 651719; HEK293 GalR3-CNG cAMP membrane potential fluorescence; galR3 body fused to GalR1 C-terminus;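 active = inhibition above the screen-wide average plus 3 SD, cut at about 13% in these data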;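 note: forskolin and galanin both at EC90 stimulate the cells; cAMP rise reported by CNG channel membrane potential dye signal; 0% = forskolin plus galanin with DMSO and 100% = forskolin alone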
NR2F2 inh: NR2F2 (human) inhibition, primary screen; HEK293T NGFI-A luciferase reporter, luminescence; inhibition, % at 8.6 µM; 0.7% of 370,000 active;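 active = inhibition above a per-plate cutoff, mean inhibition of test wells between control levels plus 3 SD, cut at about 38% in these data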;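 note: cells cotransfected with COUP-TFII expression vector driving the NGFI-A reporter; 0% = median of COUP-TF2 test wells and 100% = reporter-only cells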
Target sequence (P24468 whole entry, looked up): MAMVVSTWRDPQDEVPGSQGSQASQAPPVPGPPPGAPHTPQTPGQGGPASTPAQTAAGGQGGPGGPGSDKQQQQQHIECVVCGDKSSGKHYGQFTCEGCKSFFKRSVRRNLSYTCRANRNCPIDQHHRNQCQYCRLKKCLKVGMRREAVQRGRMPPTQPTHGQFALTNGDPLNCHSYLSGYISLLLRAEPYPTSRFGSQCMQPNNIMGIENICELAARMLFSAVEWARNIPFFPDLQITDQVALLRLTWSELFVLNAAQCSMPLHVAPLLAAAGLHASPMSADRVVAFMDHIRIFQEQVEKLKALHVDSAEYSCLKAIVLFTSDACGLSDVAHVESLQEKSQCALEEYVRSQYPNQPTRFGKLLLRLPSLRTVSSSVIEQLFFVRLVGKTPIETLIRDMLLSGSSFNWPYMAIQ
SMARCA2 activ: activators of SMARCA2 function; MG213 cells, MMTV-luciferase reporter, dexamethasone, overnight; activation, % at 9.1 µM; 1% of 370,000 active; in the data active = activation above about 7.8%;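 note: 0% = vehicle wells and 100% = reference activator wells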
Cardio protect: myocardial damage modulation in H9c2 cells; H9c2 cardiomyocytes, H2O2 injury protection, ATPLite, 2 h; protection from H2O2 cell death, % at 20 µM; 0.63% of 360,000 active;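 active = compounds giving at least 50% protection of heart cells from peroxide-induced death in the single-dose screen, raw or plate-pattern-corrected value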;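 note: 0% = DMSO wells with peroxide and 100% = DMSO wells without peroxide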
Gli-Sufu block: antagonists of Gli-Sufu signaling; Sufu-KO-LIGHT fibroblasts, Gli luciferase reporter luminescence; inhibition, % at 5 µM; 0.74% of 340,000 active;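 active = inhibition above about 55%, limit read from the data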;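 note: 0% = DMSO-treated cells and 100% = wells with medium but no cells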
GAA850 FXN act: frataxin GAA850 promoter activation. HEK293 lucGAA850 FXN promoter luciferase reporter, 24 h; percent of 10 µM SAHA response. activation, % at 6 µM. 0.56% of 360,000 active;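 active = activation above the average of all compounds screened plus 3 SD, cutoff fixed separately per campaign, cut at about 7.5% in these data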;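 note: 0% = DMSO wells and 100% = 10 µM SAHA wells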
VP16 Luc counter: counter-screen for COUP-TFII antagonists: inhibitors of VP16; 25% of 2,500 active; HEK293 Gal4-VP16 luciferase reporter, luminescence; inhibition, % at 8.5 µM; shares compounds with NR2F2 inh; in the data active = inhibition above about 13%
COUP-TFII conf: COUP-TFII (NR2F2) inhibition, confirmation assay; shares compounds with NR2F2 inh; HEK293 NGFI-A luciferase reporter, luminescence; inhibition, % at 8.5 µM; 45% of 2,500 active; AID 687008;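 active = mean inhibition over three repeats above a set limit taken from the earlier primary screen, cut at about 38% in these data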;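 note: 100% = cells given the luciferase reporter alone without the COUP-TF2 vector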
* marks the source's active call; other numbers are inactive results; nt = no result given; ! = not confirmed by another sample.

SMILES	GalR3 antag	NR2F2 inh	SMARCA2 activ	Cardio protect	Gli-Sufu block	GAA850 FXN act	VP16 Luc counter	COUP-TFII conf
Cc1cc(C)n(-c2cc(N3CCN(C(=O)c4ccc(C(C)(C)C)cc4)CC3)ccc2[N+](=O)[O-])n1	-5	20	-3	-12	5	0	nt	nt
Cn1c(=O)c2[nH]c(NN=Cc3ccc(F)cc3)nc2n(C)c1=O	-6	14	3	20	3	1	nt	nt
C=CC[n+]1c(-c2ccc(Cl)cc2Cl)csc1Nc1c(C)n(C)n(-c2ccccc2)c1=O	-5	46*	-7	-23	48	-2	4	40*
O=C(Nc1nc(-c2ccc(S(=O)(=O)N3CCOCC3)cc2)cs1)c1ccccc1	-5	68*	-5	-1	36	-4	18*!	38*
NS(=O)(=O)c1ccc(NC(=O)COc2ccc(C(=O)c3ccc(F)cc3)cc2)cc1	0	38*	-5	-13	-21	-3	-1	8
Cc1cc(N2CCN(CCO)CC2)n2nc(C)nc2n1	nt	4	5	nt	nt	nt	nt	nt
O=C(CCCN1C(=O)S/C(=C\c2ccccc2)C1=O)NNC(=O)c1ccccc1O	-2	61*	-10	16	36	-15	82*	87*
Cc1ccc(NC(=O)C2CCN(S(=O)(=O)c3ccc4c(c3)CC(C)N4C(=O)C3CCC3)CC2)nc1 (centres undefined)	0	45*	-4	-4	40	1	-1	27
CC(=O)OCCNc1cc(SC(C)C)c2nonc2c1[N+](=O)[O-]	-5	-9	0	-3	-1	-1	nt	nt
O=S(=O)(c1ccccc1Cl)N1CCC(O)(c2ccc3c(c2)OCO3)CC1	nt	nt	nt	-6	-4	2	nt	nt
COc1cc(C=C2CCCC(=Cc3ccc(OCC4CO4)c(OC)c3)C2=O)ccc1OCC1CO1 (centres undefined)	-4	69*	4	81*	nt	-11	25*	69*
CCOc1cccc(/C=N/NC(=S)Nc2ccccc2[N+](=O)[O-])c1O	-4	82*	-6	23	54	-14	5	67*
CCN(CC)CCn1c(=S)[nH]c2cc(C(=O)NCc3ccccc3Cl)ccc2c1=O	-9	-18	-1	11	1	2	nt	nt
COC(=O)C1CN(Cc2cn(Cc3ccc(OC)cc3)nn2)CCS(=O)(=O)N1Cc1ccc(Cl)cc1 (centres undefined)	nt	-33	-2	nt	nt	nt	nt	nt
CCCC(=O)OC12CCCN(C1)/C(=C/c1cccc(Cl)c1)C2 (centres undefined)	nt	-20	-4	nt	nt	nt	nt	nt
CC(C)(C)c1ccc(C(=O)Nc2cc(Cl)c(Cl)cc2C(=O)O)cc1	nt	0	nt	nt	nt	nt	nt	nt
COc1ccc(-n2c(C)c(C(C)=O)c3cc(O)ccc32)cc1	1	44*	-4	26	-14	-7	10	18
C=CCN(C(=O)[C@@H](C1CC1)[C@@H](O)c1ccc2ccccc2c1)c1ccccc1	nt	0	-3	nt	nt	nt	nt	nt
CC1(C(=O)Nc2ccc(Cl)cc2)Cc2c(-c3ccc4c(c3)OCO4)ccnc2O1 (centres undefined)	2	9	-5	-3	nt	-4	nt	nt
Cc1ccc(-n2nc3c(=O)n(C(C)C(=O)NCCCc4ccccc4)nc(C)c3c2C)cc1 (centres undefined)	-9	55*	-4	-6	16	-1	-2	45*
CC(=O)Nc1ccc(SCC(=O)c2cc(C)n(Cc3cccs3)c2C)cc1	2	67*	-8	-15	43	-10	12	73*
COC(=O)[C@@]12C[C@@H](CC(=O)NCc3cccc4ccccc34)C(=O)N(Cc3ccco3)C1=CCC(C)(C)C2	-6	0	-2	nt	nt	nt	nt	nt
C[C@H]1CN([C@@H](C)CO)C(=O)CCCn2cc(nn2)CO[C@@H]1CN(C)C(=O)c1ccc2ccn(C)c2c1	1	-6	4	nt	nt	nt	nt	nt
OCC1(Cc2ccccc2)CCN(Cc2cnc(-c3ccc(Cl)cc3)nc2)CC1	1	43*	-7	-14	5	5	-38	9
COc1ccc(-c2cc(C3CCN(c4ccc(C(C)=O)cc4[N+](=O)[O-])CC3)[nH]n2)cc1	-9	42*	-7	-19	35	-1	-3	19
SMILES	GalR3 antag	NR2F2 inh	SMARCA2 activ	Cardio protect	Gli-Sufu block	GAA850 FXN act	VP16 Luc counter	COUP-TFII conf
COc1ccc(OCCCC(=O)Nc2nc(-c3ccccn3)cs2)cc1	-3	10	-2	38	0	-1	nt	nt
O=C(C1CCCN(S(=O)(=O)c2ccc([N+](=O)[O-])cc2)C1)N1CCN(Cc2ccccc2)CC1 (centres undefined)	nt	30	-3	nt	nt	nt	nt	nt
COc1ccccc1-c1cc2nc(-c3ccccc3)cc(N3CCN(C(=O)c4ccoc4)CC3)n2n1	-6	87*	-5	50*	nt	-8	10	60*
COC(=O)C1CN(Cc2cn(CCOC(C)=O)nn2)CCS(=O)(=O)N1Cc1ccc(Cl)cc1 (centres undefined)	nt	-19	-2	nt	nt	nt	nt	nt
CN(C)C(CNC(=O)c1cccc(S(=O)(=O)N2CCN(c3ccccc3)CC2)c1)c1ccccc1 (centres undefined)	-9	7	-4	-20	29	-4	nt	nt
CC(C)(C)c1ccc(C(=O)O/N=C(\N)c2ccccc2)cc1	-10	86*	-8	-23	89*	-14	66*	91*
Cc1nc(Nc2ncc(C(=O)Nc3c(C)cccc3Cl)s2)cc(N2CCN(CCO)CC2)n1	nt	39*	8	nt	nt	nt	3	18
CCOC(=O)N1CCC(NC(=O)C2CCCN(Cc3nc(-c4cccc(C)c4)oc3C)C2)CC1 (centres undefined)	-5	42*	-7	-17	48	0	-5	26
CN(C)c1ccc(CC(=O)N2CCCCC2c2cc(C(=O)Nc3ccccc3Cl)no2)cc1 (centres undefined)	-5	48*	-8	-6	nt	-1	2	26
c1ccc2c(c1)[nH]c1c(N3CCCC3)ncnc12	-2	44*	-3	-31	39	0	-3	23
O=C(Cc1cccs1)N/N=C\c1ccc([N+](=O)[O-])s1	-5	-18	-6	-12	5	-1	nt	nt
CCN=c1scc(-c2ccccc2)n1/N=C/c1ccccn1	nt	nt	nt	-12	-68	-7	nt	nt
CNc1nc2c(c(=O)n(C)c(=O)n2C)n1Cc1ccccc1	-8	41*	-7	-11	29	-3	-3	21

Screening data deposited in PubChem by several laboratories.
